Data on eleven compounds can be found in ChEMBL document CHEMBL5724796, “Tm Shift (DSF) assay results for EUbOPEN Chemogenomics Library” (2024).

Residues, ends and D or L forms follow the SMILES beside them. *: point of attachment. CH2Cl = ClC*

Holding throughout (conditions): Compound concentration 20.0 uM
Experiment [1] has as its target Tyrosine-protein kinase ABL1 (Homo sapiens) (UniProt P00519).
Experiment [2] deals with Bromodomain-containing protein 4 (Homo sapiens) (UniProt O60885).
Experiment [3] deals with Cyclin-dependent kinase 2 (Homo sapiens) (UniProt P24941).
Experiment [4] deals with Casein kinase I isoform delta (Homo sapiens) (UniProt P48730).
The target of experiment [5] is Glycogen synthase kinase-3 beta (Homo sapiens) (UniProt P49841).
The target in experiment [6] is Mitogen-activated protein kinase 1 (Homo sapiens) (UniProt P28482).
Experiment [7] concerns the target T1, Aurora kinase A (Homo sapiens) (UniProt O14965).
T1 sequence (whole entry): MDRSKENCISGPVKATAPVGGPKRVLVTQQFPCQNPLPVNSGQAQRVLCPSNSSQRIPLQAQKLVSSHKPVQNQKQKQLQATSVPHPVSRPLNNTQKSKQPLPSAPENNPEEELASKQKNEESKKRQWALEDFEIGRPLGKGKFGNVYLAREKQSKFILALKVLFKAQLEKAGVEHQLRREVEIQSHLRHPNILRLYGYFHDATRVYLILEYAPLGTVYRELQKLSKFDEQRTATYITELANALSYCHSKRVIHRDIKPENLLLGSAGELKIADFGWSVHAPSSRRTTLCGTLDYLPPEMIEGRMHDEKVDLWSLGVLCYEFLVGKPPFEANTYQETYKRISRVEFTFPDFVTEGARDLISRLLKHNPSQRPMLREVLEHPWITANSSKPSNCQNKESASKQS

Experiment [8] addresses T2, Transcription intermediary factor 1-alpha (Homo sapiens) (UniProt O15164).
T2 sequence (whole entry): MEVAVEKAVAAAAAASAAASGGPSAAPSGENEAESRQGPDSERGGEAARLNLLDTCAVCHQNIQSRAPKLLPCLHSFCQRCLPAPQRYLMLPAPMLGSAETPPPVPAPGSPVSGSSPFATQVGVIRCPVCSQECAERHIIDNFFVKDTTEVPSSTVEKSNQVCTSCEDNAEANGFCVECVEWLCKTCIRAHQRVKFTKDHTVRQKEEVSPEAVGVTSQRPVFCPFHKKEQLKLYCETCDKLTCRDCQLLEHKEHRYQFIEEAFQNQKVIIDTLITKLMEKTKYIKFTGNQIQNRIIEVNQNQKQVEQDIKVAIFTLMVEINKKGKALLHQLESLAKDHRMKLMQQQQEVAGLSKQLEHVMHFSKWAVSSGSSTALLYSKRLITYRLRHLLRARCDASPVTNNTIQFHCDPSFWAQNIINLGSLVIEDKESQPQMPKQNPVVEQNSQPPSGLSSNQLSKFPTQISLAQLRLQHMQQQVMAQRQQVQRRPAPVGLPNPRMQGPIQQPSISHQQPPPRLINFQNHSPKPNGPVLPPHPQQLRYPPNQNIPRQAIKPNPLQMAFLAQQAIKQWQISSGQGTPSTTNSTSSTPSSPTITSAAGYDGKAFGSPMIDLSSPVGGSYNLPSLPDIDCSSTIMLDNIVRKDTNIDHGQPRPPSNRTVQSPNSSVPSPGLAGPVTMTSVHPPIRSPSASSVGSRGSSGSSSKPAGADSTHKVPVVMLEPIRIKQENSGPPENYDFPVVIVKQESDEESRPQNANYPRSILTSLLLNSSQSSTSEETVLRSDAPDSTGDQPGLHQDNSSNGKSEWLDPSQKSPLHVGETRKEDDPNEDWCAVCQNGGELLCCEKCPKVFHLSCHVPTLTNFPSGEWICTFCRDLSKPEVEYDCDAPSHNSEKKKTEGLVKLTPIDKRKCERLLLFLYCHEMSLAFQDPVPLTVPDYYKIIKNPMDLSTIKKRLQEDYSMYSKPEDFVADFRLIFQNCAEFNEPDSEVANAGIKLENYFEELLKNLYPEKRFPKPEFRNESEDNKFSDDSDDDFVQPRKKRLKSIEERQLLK

Sequence of Glycogen synthase kinase-3 beta (Homo sapiens) (P49841 whole entry, looked up): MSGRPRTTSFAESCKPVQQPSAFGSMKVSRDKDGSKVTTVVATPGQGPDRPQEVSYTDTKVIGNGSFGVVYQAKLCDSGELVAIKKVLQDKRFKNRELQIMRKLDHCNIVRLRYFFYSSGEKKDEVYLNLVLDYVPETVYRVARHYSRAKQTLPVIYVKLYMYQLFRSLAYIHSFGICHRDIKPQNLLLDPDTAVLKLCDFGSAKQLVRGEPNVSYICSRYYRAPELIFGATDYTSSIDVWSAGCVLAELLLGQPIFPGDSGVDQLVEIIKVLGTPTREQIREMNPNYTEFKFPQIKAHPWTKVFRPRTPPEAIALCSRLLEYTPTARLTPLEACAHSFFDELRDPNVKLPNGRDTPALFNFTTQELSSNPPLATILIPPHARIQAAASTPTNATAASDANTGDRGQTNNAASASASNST
Sequence of Casein kinase I isoform delta (Homo sapiens) (P48730 whole entry, looked up, canonical isoform): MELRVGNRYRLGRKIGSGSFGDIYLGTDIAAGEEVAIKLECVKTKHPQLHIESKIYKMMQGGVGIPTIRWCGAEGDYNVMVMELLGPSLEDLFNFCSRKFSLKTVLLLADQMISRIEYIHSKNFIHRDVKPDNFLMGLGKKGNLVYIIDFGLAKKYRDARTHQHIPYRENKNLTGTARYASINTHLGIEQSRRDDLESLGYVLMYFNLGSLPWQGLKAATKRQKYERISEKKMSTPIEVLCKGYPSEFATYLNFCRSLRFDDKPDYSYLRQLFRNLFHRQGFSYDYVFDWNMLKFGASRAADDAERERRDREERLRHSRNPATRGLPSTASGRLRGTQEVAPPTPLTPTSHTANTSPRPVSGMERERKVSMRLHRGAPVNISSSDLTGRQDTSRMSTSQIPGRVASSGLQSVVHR
Sequence of Tyrosine-protein kinase ABL1 (Homo sapiens) (P00519 whole entry): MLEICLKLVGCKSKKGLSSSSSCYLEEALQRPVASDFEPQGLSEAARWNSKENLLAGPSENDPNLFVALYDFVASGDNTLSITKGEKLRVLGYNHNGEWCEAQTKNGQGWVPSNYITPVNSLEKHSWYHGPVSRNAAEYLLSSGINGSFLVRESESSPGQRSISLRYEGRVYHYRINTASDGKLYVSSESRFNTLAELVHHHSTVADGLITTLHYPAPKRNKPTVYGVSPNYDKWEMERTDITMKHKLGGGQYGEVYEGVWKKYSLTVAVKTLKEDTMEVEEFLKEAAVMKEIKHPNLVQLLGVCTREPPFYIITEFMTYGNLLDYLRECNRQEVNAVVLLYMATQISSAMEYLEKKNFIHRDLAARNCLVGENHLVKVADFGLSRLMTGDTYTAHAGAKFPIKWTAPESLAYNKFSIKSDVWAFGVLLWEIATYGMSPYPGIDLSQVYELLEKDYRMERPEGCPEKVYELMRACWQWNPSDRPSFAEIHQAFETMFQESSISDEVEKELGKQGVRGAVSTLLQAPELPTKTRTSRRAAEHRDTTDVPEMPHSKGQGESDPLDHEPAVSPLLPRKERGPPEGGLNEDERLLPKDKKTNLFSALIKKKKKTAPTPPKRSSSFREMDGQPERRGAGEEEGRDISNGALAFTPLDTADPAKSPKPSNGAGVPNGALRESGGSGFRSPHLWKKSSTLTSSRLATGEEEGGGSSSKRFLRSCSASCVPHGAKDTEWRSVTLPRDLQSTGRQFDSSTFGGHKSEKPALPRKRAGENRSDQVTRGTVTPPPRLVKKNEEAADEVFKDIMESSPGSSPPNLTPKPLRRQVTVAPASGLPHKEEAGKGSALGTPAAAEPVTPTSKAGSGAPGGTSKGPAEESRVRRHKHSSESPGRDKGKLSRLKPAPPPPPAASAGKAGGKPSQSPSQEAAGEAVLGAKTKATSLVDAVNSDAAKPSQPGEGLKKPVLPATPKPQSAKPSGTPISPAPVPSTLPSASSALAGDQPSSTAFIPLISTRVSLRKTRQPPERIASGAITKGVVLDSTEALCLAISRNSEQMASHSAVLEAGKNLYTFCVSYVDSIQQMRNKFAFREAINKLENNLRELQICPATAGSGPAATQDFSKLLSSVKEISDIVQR
Sequence of Mitogen-activated protein kinase 1 (Homo sapiens) (P28482 whole entry): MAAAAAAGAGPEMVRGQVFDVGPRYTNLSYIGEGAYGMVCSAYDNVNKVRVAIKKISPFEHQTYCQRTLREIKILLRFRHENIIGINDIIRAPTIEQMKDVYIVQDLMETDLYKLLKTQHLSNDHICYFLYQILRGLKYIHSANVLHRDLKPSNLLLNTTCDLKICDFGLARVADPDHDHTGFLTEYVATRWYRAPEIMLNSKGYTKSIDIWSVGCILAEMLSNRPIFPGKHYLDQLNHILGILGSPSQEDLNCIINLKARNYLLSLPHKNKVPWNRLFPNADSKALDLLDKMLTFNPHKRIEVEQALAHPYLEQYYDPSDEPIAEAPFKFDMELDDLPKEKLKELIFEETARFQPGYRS

In the case of `Nc1ccccc1NC(=O)c1ccc(CNC(=O)OCc2cccnc2)cc1`, the ΔTm in experiment [1] is 0.63 °C; in experiment [2], -1.69 °C; in experiment [3] it was 0.81 °C; in experiment [4] it was 0.33 °C; in experiment [5] it was -0.75 °C; in experiment [6] it was 0.21 °C. Further, the ΔTm was 0.05 °C in experiment [7] and -1.42 °C in experiment [8].
For `CCc1oc2ccccc2c1C(=O)c1cc(Br)c(O)c(Br)c1`, the ΔTm in experiment [1] was 0.11 °C; in experiment [2], -6.7 °C; in experiment [3], -2.31 °C; in experiment [4] it was -9.78 °C; in experiment [5], 0 °C; in experiment [6], -2.33 °C. The ΔTm in experiment [7] came out at 0.35 °C; in experiment [8], 0 °C.
`C[C@H](NC(=O)[C@H](Cc1ccccc1)NC(=O)OCc1ccccc1)C(=O)CF`: the ΔTm in experiment [1] is 0.31 °C; in experiment [2], -2.33 °C; in experiment [3], 0.15 °C; in experiment [4] it was 0.19 °C; in experiment [5] it was -0.61 °C; in experiment [6], -0.19 °C. Also, the results for the ΔTm in experiment [7] and in experiment [8] were -0.86 °C and -1.01 °C, respectively.
For the compound `O=C(NO)c1cccc(C(=O)NCCc2ccccc2)c1`, the ΔTm in experiment [1] was 0.54 °C; in experiment [2] it was -1.69 °C; in experiment [3] it was 1.3 °C; in experiment [4] it was 0.19 °C; in experiment [5] it was -1.53 °C; in experiment [6], 0.15 °C. Also, the ΔTm in experiment [7] is -0.23 °C; in experiment [8] it was -1.33 °C.
Regarding `CCC[C@H]1CNCc2c1[nH]c(=O)c(C#N)c2N1CCC2(CC1)CC2`, the ΔTm was 0.01 °C in experiment [1]; -1.65 °C in experiment [2]; -0.06 °C in experiment [3]; 0.15 °C in experiment [4]; -0.31 °C in experiment [5]; -0.08 °C in experiment [6]. The ΔTm in experiment [7] was -0.93 °C; in experiment [8], -1.34 °C.
For `COc1cc(O)cc(CN2CCc3c(cc(Cn4ccn(C)c4=N)cc3-c3ccc(F)cc3C)C2=O)c1`, the ΔTm in experiment [1] was 0.41 °C; in experiment [2], -3.72 °C; in experiment [3], -0.56 °C; in experiment [4], -0.83 °C; in experiment [5], -0.55 °C; in experiment [6] it was 0.04 °C. For the same compound, the results for the ΔTm in experiment [7] and in experiment [8] were -2.93 °C and -1.53 °C, respectively.
Regarding `CC(C)C[C@@H](C=O)NC(=O)[C@@H](NS(=O)(=O)c1ccc(F)cc1)C(C)C`, the ΔTm in experiment [1] was -0.01 °C; in experiment [2], -1.83 °C; in experiment [3] it was -0.11 °C; in experiment [4] it was 0.22 °C; in experiment [5] it was -0.13 °C; in experiment [6], 0.01 °C. Further, the ΔTm in experiment [7] was -1.2 °C; in experiment [8] it was -1.15 °C.
For the compound `CCOc1ccc(Cc2cc([C@@H]3O[C@H](CO)[C@@H](O)[C@H](O)[C@H]3O)ccc2Cl)cc1`, the ΔTm in experiment [1] is 0.64 °C; in experiment [2] it was -1.76 °C; in experiment [3], -0.13 °C; in experiment [4], -0.16 °C; in experiment [5], -0.82 °C; in experiment [6], 0.08 °C. Moreover, the ΔTm is -2.13 °C in experiment [7] and -0.07 °C in experiment [8].
For the compound `OC1CN=C2c3ccn([C@@H]4O[C@H]([C@H](O)c5ccc(Cl)cc5)[C@@H](O)[C@H]4O)c3N=CN21` (stereo partly drawn), the ΔTm in experiment [1] was 0.73 °C; in experiment [2] it was -1.38 °C; in experiment [3], 0.66 °C; in experiment [4], 0.22 °C; in experiment [5], -0.73 °C; in experiment [6], 0.16 °C. Besides, the ΔTm is -0.39 °C in experiment [7] and -1.14 °C in experiment [8].
Take `CC(=O)N[C@@H](Cc1ccccc1)C(=O)N[C@@H](CC(C)C)C(=O)N[C@H](C(=O)N[C@@H](CC(=O)O)C(=O)CCl)[C@@H](C)O` (Ac-FLTD-CH2Cl): the ΔTm in experiment [1] was 0.28 °C; in experiment [2], -2.88 °C; in experiment [3], 0.03 °C; in experiment [4], 0.15 °C; in experiment [5] it was -0.18 °C; in experiment [6] it was -0.16 °C. The ΔTm in experiment [7] is -0.89 °C; in experiment [8], -0.91 °C.
With `Cc1ncsc1-c1ccc([C@H](C)NC(=O)[C@@H]2C[C@@H](O)CN2C(=O)[C@@H](NC(=O)COCCCOCCNC(=O)C[C@@H]2N=C(c3ccc(Cl)cc3)c3c(sc(C)c3C)-n3c(C)nnc32)C(C)(C)C)cc1`, the ΔTm in experiment [1] is -0.44 °C; in experiment [2], 7 °C; in experiment [3] it was -3.66 °C; in experiment [4] it was 0.48 °C; in experiment [5] it was 0 °C; in experiment [6] it was 0 °C. The ΔTm in experiment [7] is 0 °C; in experiment [8], -3.36 °C.
